In PubChem BioAssay (NCI):
This is part of a sample that, as a whole, favours compounds with a hit. Of some 83,000 tested, about 20% had one in any assay.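 Plates (96-well) were seeded with cells, treated with compound at one concentration, and incubated for 48 hours before percent growth was determined.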

Experiments:
Assay in all cases: NCI-60 one-dose screen, 48 h (100 = growth as untreated, 0 = no growth, -100 = all killed); active = growth percent below 10; inactive = the rest
[1] = test system: NCI-H23 lung; settings: 10 µM unless noted
[2] = test system: HOP-62 NSCLC; settings: 10 µM unless noted
[3] = test system: NCI-H460 lung; settings: 10 µM unless noted
[4] = test system: A549/ATCC NSCLC; settings: 10 µM unless noted
[5] = test system: K-562 leukemia; settings: 10 µM unless noted
[6] = test system: RXF 393 renal; settings: 10 µM unless noted
[7] = test system: SF-295 CNS; settings: 10 µM unless noted
[8] = test system: UACC-257 melanoma; settings: 10 µM unless noted
[9] = test system: U251 CNS; settings: 10 µM unless noted
[10] = test system: LOX IMVI melanoma; settings: 10 µM unless noted
[11] = test system: SK-MEL-28 melanoma; settings: 10 µM unless noted
[12] = test system: SK-MEL-2 melanoma; settings: 10 µM unless noted
[13] = test system: UO-31 renal; settings: 10 µM unless noted
[14] = test system: TK-10 renal; settings: 10 µM unless noted
[15] = test system: A498 renal; settings: 10 µM unless noted
[16] = test system: HL-60(TB) leukemia; settings: 10 µM unless noted
[17] = test system: SR leukemia; settings: 10 µM
[18] = test system: OVCAR-4 ovarian; settings: 10 µM unless noted
[19] = test system: BT-549 breast; settings: 10 µM
[20] = test system: HCC-2998 colon; settings: 10 µM unless noted

Measured: growth

O=C(Nc1ccc(S(=O)(=O)F)cc1)Oc1ccccc1
inactive: [1] 97.8% | [2] 93.3% | [3] 102% | [4] 97.2% | [5] 100% | [6] 95.3% | [7] 96.8% | [8] 111% | [9] 96.8% | [10] 95.1% | [11] 99.2% | [12] 107% | [13] 87% | [14] 96.5% | [15] 97.6% | [16] 105% | [17] 99.9% | [18] 97% | [19] 98.2% | [20] 110%

CCCCN(CCCC)CC(O)c1ccccc1 (stereo not given)
inactive: [1] 100% | [2] 114% | [3] 110% | [4] 104% | [5] 103% | [6] 116% | [7] 103% | [8] 106% | [9] 100% | [10] 103% | [11] 103% | [12] 115% | [13] 100% | [14] 115% | [15] 82.6% | [16] 111% | [17] 102% | [18] 95.4% | [19] 124% | [20] 102%

CCOC(=O)/C(C#N)=C/c1ccc(N(CCCl)CCCl)cc1
inactive: [1] 94.9% | [2] 81.7% | [3] 41.4% | [4] 85.2% | [5] 98.6% | [6] 93.3% | [7] 43.6% | [8] 103% | [9] 92% | [10] 92% | [11] 99% | [12] 99.2% | [13] 79.3% | [14] 91.4% | [15] 95.5% | [16] 85.2% | [17] 30.3% | [18] 61.5% | [19] 95.3% | [20] 105%
